Drawing on PubChem BioAssay (Tox21), this text covers Potency and outcome for eight compounds.

A short description of test [1]: qHTS assay to identify small molecule antagonists of the glucocorticoid receptor (GR) signaling pathway - cell viability counter screen (AID 720693). Note: nearly all actives have a fitted effect of over 55% in size. Background: Quantitative high-throughput screening tests each substance at several concentrations.
A short description of test [2]: qHTS assay for identifying genotoxic compounds that show differential cytotoxicity against isogenic chicken DT40 cell lines with known DNA damage response pathways - wild type cell line (AID 743012). Note: nearly all actives have a fitted effect of over 60% in size. Note: potency is the fitted concentration of half-maximal effect. An outline of the steps:
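Wild type DT40, 300 cells/well, ~0.5 h settle at 37 C/5% CO2; compounds in DMSO added by pintool; 40 h at 37 C/5% CO2; CellTiter-Glo, 30 min RT; luminescence.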

A short description of test [3]: qHTS assay for identifying genotoxic compounds that show differential cytotoxicity against isogenic chicken DT40 cell lines with known DNA damage response pathways - Rev3 mutant cell line (AID 743014). Note: nearly all actives have a fitted effect of over 55% in size.
Test [4] can be described thus: qHTS assay for identifying genotoxic compounds that show differential cytotoxicity against isogenic chicken DT40 cell lines with known DNA damage response pathways - Rad54/Ku70 mutant cell line (AID 743015). Note: nearly all actives have a fitted effect of over 60% in size. Note: potency is the fitted concentration of half-maximal effect.
A short description of test [5]: qHTS assay to identify small molecule antagonists of the androgen receptor (AR) signaling pathway - cell viability counter screen (AID 743033; note: nearly all actives have a fitted effect of over 45% in size).
Test [6] can be described thus: qHTS assay to identify small molecule antagonists of the androgen receptor (AR) signaling pathway using the MDA cell line - cell viability counter screen (AID 743041; note: nearly all actives have a fitted effect of over 45% in size). Put shortly:
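MDA-kb2 AR-luc cells (MMTV-luciferase, AR/GR responsive) treated with compounds plus R1881 agonist for 16 h at 37C. CellTiter-Fluor added at 15.5 h; fluorescence read after 30 min in the same wells.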

Test [7] is described as follows: qHTS assay to identify small molecule antagonists of the thyroid receptor (TR) signaling pathway - cell viability counter screen (AID 743064). Note: nearly all actives have a fitted effect of over 50% in size. Put shortly:
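Rat GH3 pituitary tumor cells stably expressing two TR response elements driving luciferase were plated, rested 4 h, then dosed with library compounds and T3 (1 nM final). After 23.5 h at 37 °C, CellTiter-Fluor was added for 30 min and fluorescence recorded.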

Test [8] is described as follows: qHTS assay to identify small molecule antagonists of the thyroid receptor (TR) signaling pathway (AID 743065). Note: series mostly up to about 70 µM; nearly all actives have a fitted effect of over 55% in size. Put shortly:
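GH3.TRE-Luc rat pituitary cells (two TREs driving luciferase) were dosed with compound, then stimulated with 1 nM T3 (final) for 23.5 h at 37 C. ONE-Glo luminescence was the read-out, with CellTiter-Fluor fluorescence as the cytotoxicity counter-screen.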

Test [9] deals with thyroid hormone receptor (rat, GH3 cells). Description: qHTS assay to identify small molecule agonists of the thyroid receptor (TR) signaling pathway (AID 743066; calls by dose curve).
Test [10] is described as follows: qHTS assay to identify small molecule antagonists of the estrogen receptor alpha (ER-alpha) signaling pathway - cell viability counter screen (AID 743074; calls by dose curve;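 note: HEK293 cells carrying ER-alpha-UAS-bla reporter stimulated with 17beta-estradiol; nearly all actives have a fitted effect of over 45% in size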).
A short description of test [11]: qHTS assay to identify small molecule antagonists of the estrogen receptor alpha (ER-alpha) signaling pathway using the BG1 cell line - cell viability counter screen (AID 743081).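 Note: compound given together with 17beta-estradiol as the ER stimulus; series mostly up to about 70 µM; nearly all actives have a fitted effect of over 45% in size.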
The next test concerns the target Aromatase (Homo sapiens) (UniProt P11511). The test can be described thus: qHTS assay to identify aromatase inhibitors (AID 743083). Note: series mostly up to about 70 µM; nearly all actives have a fitted effect of over 55% in size.
Test [12] concerns the target Estrogen receptor (Homo sapiens) (UniProt P03372). Description: qHTS assay to identify small molecule antagonists of the estrogen receptor alpha (ER-alpha) signaling pathway (AID 743069; active = well fitted curve in the direction sought with a large enough effect in the signal ratio in the repeat runs, not every such curve was filed as active; the % refers to the signal ratio). An outline of the steps:
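HEK293 ER-alpha-UAS-bla GripTite cells, held overnight in 2% charcoal-stripped FBS, 5,000 cells/well, preincubated 4 h, then compound plus 17beta-estradiol for 18 h at 37C. Beta-lactamase read by LiveBLAzer B/G FRET substrate, 2 h at room temperature.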

Test [13] has the same target. The test can be described thus: qHTS assay to identify small molecule agonists of the estrogen receptor alpha (ER-alpha) signaling pathway (AID 743075; calls by dose curve).
For test [14] the target is unchanged. Description: qHTS assay to identify small molecule agonists of the estrogen receptor alpha (ER-alpha) signaling pathway using the BG1 cell line (AID 743079). Note: nearly all actives have a fitted effect of over 20% in size.
Test [15] can be described thus: qHTS assay to identify small molecule antagonists of the estrogen receptor alpha (ER-alpha) signaling pathway using the BG1 cell line (AID 743080; calls by dose curve;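 note: BG1 cells stimulated with 17beta-estradiol alongside compound; series mostly up to about 70 µM; nearly all actives have a fitted effect of over 25% in size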). Put shortly:
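Seeding, 24 h rest, compound transfer from DMSO, 17beta-estradiol addition, 21.5 h incubation, CellTiter-Fluor (30 min, 37 C), then ONE-Glo (30 min, room temperature): this sequence was run on BG1-Luc-4E2 reporter cells.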

For test [16], the target named is Androgen receptor (Homo sapiens) (UniProt P10275). Description: qHTS assay to identify small molecule antagonists of the androgen receptor (AR) signaling pathway (AID 743035; active = well fitted inhibition curve with a large enough effect in the signal ratio in the repeat runs, not every such curve was filed as active; the % refers to the signal ratio). An outline of the steps: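 Fluorescence from a beta-lactamase FRET substrate (LiveBLAzer B/G, 2 h, room temperature) measured inhibition of R1881-stimulated signaling in GeneBLAzer AR-UAS-bla HEK293 cells exposed to compound for 16 h at 37C.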

For test [17] the target is unchanged. The test can be described thus: qHTS assay to identify small molecule agonists of the androgen receptor (AR) signaling pathway (AID 743036; active = well fitted activation curve with a large enough effect in the signal ratio in the repeat runs, with a control signal flat, not every such curve was filed as active; the % refers to the signal ratio). An outline of the steps: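 Quantitative HTS of the Tox21 10K library in HEK293 cells bearing a stably integrated UAS-controlled beta-lactamase reporter. Compound exposure lasted 16 h at 37C. Reporter activity was detected by FRET substrate fluorescence after 2 h at room temperature.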

For test [18] the target is unchanged. Description: qHTS assay to identify small molecule agonists of the androgen receptor (AR) signaling pathway using the MDA cell line (AID 743040; note: nearly all actives have a fitted effect of over 20% in size). An outline of the steps: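 MDA-kb2 breast carcinoma cells carrying MMTV-luciferase (responsive to AR and GR), plated 5 h then treated 16 h with compounds at 37C, 0% CO2. Read-out was ONE-Glo luminescence after 30 min at room temperature.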

The target is the same in test [19]. Description: qHTS assay to identify small molecule antagonists of the androgen receptor (AR) signaling pathway using the MDA cell line (AID 743042; note: nearly all actives have a fitted effect of over 55% in size). An outline of the steps:
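MDA-kb2 breast carcinoma cells carrying MMTV-luciferase (AR/GR responsive) were co-treated with compounds and the agonist R1881 for 16 h at 37C. Inhibition read as ONE-Glo luminescence; CellTiter-Fluor fluorescence measured in parallel for cytotoxicity.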

Molecules are shown by their SMILES. Where “and” joins values, the source holds several entries; their conditions need not be identical. Equal entries are not always repeated. Inconclusive results are not listed. More than one record can exist for a structure, and the calls need not agree. Calls of active or inactive are those of the source. Unless noted, calls come from the whole dose curve; as a rule, active = well fitted curve in the direction sought with a large enough effect in the repeat runs; inconclusive = weak or mixed curves; inactive = no such curve, though single readings can be large; an effect the other way counts as inactive or inconclusive.

Chain of Estrogen receptor (Homo sapiens) (P03372 whole entry, looked up): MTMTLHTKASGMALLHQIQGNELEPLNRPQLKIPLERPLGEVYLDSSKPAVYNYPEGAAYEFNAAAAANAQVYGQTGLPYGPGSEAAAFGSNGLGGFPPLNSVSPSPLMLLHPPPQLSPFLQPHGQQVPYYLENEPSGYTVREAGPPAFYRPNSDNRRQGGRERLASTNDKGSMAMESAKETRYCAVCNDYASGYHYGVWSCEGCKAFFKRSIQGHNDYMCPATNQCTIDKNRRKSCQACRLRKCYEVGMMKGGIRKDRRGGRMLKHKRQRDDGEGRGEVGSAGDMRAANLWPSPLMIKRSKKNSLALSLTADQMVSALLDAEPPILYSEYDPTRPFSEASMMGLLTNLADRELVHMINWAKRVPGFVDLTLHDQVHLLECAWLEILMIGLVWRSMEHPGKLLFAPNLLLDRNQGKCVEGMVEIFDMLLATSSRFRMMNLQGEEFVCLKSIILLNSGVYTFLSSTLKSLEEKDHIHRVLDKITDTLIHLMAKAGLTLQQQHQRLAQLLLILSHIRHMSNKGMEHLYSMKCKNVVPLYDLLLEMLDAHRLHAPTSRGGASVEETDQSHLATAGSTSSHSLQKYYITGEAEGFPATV
Chain of Androgen receptor (Homo sapiens) (P10275 whole entry, looked up): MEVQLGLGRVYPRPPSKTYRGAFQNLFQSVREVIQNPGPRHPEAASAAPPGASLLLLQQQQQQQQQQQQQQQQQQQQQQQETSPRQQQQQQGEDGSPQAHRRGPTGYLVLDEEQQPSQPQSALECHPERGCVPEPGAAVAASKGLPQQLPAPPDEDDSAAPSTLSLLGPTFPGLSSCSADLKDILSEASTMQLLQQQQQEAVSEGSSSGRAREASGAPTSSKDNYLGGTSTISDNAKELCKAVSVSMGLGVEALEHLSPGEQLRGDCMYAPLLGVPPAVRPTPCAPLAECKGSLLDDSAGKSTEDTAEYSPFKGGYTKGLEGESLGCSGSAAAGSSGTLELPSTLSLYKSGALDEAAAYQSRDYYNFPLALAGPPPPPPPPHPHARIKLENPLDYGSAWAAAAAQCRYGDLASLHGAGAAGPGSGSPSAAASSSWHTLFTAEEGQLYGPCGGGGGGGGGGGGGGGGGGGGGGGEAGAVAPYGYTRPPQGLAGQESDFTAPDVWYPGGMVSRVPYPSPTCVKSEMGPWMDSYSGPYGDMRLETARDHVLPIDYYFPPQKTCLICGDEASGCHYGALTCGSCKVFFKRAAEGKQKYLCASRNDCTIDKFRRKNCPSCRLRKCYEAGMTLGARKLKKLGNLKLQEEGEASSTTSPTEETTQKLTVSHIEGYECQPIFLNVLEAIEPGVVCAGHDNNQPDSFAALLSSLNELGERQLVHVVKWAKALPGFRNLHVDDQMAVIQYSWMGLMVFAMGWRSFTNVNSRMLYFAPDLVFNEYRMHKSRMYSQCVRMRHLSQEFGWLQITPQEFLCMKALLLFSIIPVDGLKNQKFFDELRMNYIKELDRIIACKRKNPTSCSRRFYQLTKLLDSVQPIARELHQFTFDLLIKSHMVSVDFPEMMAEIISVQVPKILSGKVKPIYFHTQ
Chain of Aromatase (Homo sapiens) (P11511 whole entry, looked up): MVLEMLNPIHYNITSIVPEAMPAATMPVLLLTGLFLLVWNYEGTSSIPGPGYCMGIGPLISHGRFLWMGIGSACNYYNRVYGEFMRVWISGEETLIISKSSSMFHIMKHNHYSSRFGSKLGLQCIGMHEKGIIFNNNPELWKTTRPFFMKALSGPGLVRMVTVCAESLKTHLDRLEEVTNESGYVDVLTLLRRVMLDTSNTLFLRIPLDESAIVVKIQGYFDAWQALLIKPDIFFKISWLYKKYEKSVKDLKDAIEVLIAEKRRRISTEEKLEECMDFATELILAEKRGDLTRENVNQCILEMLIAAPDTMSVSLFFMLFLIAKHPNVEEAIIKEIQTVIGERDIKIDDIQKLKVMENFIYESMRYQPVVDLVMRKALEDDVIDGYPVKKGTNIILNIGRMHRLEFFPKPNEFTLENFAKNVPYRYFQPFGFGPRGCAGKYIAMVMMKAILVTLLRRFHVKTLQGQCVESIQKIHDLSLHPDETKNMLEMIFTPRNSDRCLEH

Take `O=C(OCc1ccccc1)c1ccccc1`: the Potency entry in [1], in test [2], in test [3], in [4], in test [6] and in [7] was “inactive” throughout. For the same compound, the Potency entry (in [8]; in test [11]; with Aromatase (Homo sapiens)) was “inactive” each time. Further, the compound was called inactive in test [5], in test [9] and in test [10].

For `O=C1CCCCCN1`, the Potency result in test [1], in test [2], in test [3], in test [4], in test [6] and in test [7] was “inactive” in each case. Besides, the Potency entry (in test [8]; in test [11]; in the test with Aromatase (Homo sapiens)) was “inactive” in each case. Also, the compound was called inactive in test [5], in test [9] and in test [10].

Take `CN/C(=C\[N+](=O)[O-])NCCSCc1ccc(CN(C)C)o1`: the Potency result in test [1], in test [2], in test [3], in test [4], in [6] and in [7] was “inactive” each time. For the same compound, the Potency entry (in test [12]; in [13]; in [14]; in test [15]; in test [11]; in the test with Aromatase (Homo sapiens)) was “inactive” throughout. In addition, the compound was classed as inactive in [5] and in test [10].

Regarding `COCCOCCOC`, the Potency entry in [1], in test [2], in test [4], in test [16], in test [18] and in test [6] was “inactive” throughout. The Potency entry in [19], in [7], in [8], in [12], in test [13] and in test [14] was “inactive” throughout. In addition, the Potency entry (in [15]; in test [11]; with Aromatase (Homo sapiens)) was “inactive” each time. Further, the result in [5], in [17], in test [9] and in test [10] was inactive.

Consider `CC(=O)c1ccc(S(=O)(=O)NC(=O)NC2CCCCC2)cc1`, for which the Potency result in [1], in test [2], in test [4], in test [16], in [18] and in test [6] was “inactive” in each case. Further, the Potency entry in test [19], in [7], in test [8], in [12], in test [13] and in test [14] was “inactive” throughout. Further, the Potency result (in [15]; in test [11]; with Aromatase (Homo sapiens)) was “inactive” each time. Besides, the compound was called inactive in test [5], in test [17], in [9] and in test [10].

Take `CC(C)=CCC/C(C)=C/CO`: the Potency entry in [1], in test [2], in test [4], in test [6], in test [7] and in test [8] was “inactive” throughout. The Potency result in test [11] was “inactive”. Further, the call in test [5], in test [17], in [9] and in [10] was inactive.

In the case of `COC(=O)C1CCC(C(=O)OC)CC1` (configuration not stated), the Potency result in test [1], in test [2], in [4], in [6], in test [7] and in test [8] was “inactive” each time. Further, the Potency entry (in test [12]; in [13]; in test [14]; in [15]; in test [11]; with Aromatase (Homo sapiens)) was “inactive” throughout. The compound was classed as inactive in [5], in [9] and in test [10].

Take `NC(=O)N1c2ccccc2C=Cc2ccccc21`: the Potency result in test [1], in test [6], in test [7], in test [8], in test [12] and in test [13] was “inactive” throughout. Further, the Potency result (in test [14]; in [15]; in test [11]; with Aromatase (Homo sapiens)) was “inactive” each time. Moreover, the Potency result in test [2] was “inactive and 30.6 µM (active)”; in test [4] it was “inactive and 54.5 µM (active)”. Moreover, the call in test [5], in test [9] and in test [10] was inactive.
